Source: PubChem BioAssay (National Center for Advancing Translational Sciences (NCATS))
MARV entry inh: inhibitors of Marburg virus binding or cell entry | Marburg virus pseudotyped entry inhibition, cell reporter | 1.8% of 300,000 active | Potency, µM (highest dose often 37.8 µM), for the others: top-dose activity change, negative = inhibition, usual class: inhibitors; calls by dose curve; tested in HEK293 cells; further: potency means the concentration at half of the fitted maximal effect
FMDV antiviral: foot and mouth disease virus antiviral activity. FMDV antiviral cell-based qHTS. Potency, µM (top dose mostly 57.9 µM), for inactives: top-dose activity change, negative = inhibition, actives largely listed as inhibitors. 1.2% of 410,000 active; calls by dose curve; tested in HEK293T cells; further: read-out not given here; potency means the concentration at half of the fitted maximal effect; nearly all actives have a fitted effect of over 45% in size
Lassa entry inh: blocks Lassa virus binding to or entry into cells; 1.2% of 300,000 active; AID 540256; Potency, µM (top dose mostly 37.9 µM), inactives show at the highest dose activity change, negative = inhibition, most hits filed as inhibitors; Lassa virus pseudotype entry inhibition, cell reporter; calls by dose curve; tested in HEK293 cells; further: potency means the concentration at half of the fitted maximal effect; nearly all actives have a fitted effect of over 50% in size
HCMV antiviral: human cytomegalovirus inhibition | HFF cells, HCMV-luciferase reporter, 72 h; stronger effect = lower value | activity change, negative = inhibition, % at 57.5 µM | 4.5% of 410,000 active; in the data active means activity change below about -60%; inconclusive means no clear call, values can overlap the other calls; inactive means above about -39%
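Two-dose cell screen: HFF monolayers treated with compounds and infected with luciferase-expressing HCMV at 1 PFU/cell, 72 h at 37C, then lysed for luciferase measurement.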
Starred values were filed as active, the others as inactive; ? = inconclusive; nt = not tested or not shown; ! = a repeat was not active; [ ] = dose if it differs, or a comment. Rows were chosen to be rich in hits. Some 6.2% of all compounds tested hit in one or more screens of this group. On the % scale 0 is the no-effect control and ±100 the full control effect.

SMILES | MARV entry inh | FMDV antiviral | Lassa entry inh | HCMV antiviral
Cc1ccc2nc(C3CCCN(C(=O)NCc4ccccc4)C3)[nH]c2c1 (configuration not stated) | 14% | 33% | 4% | 47
COc1ccc(N(CC(=O)NC2CCCCC2)C(=O)CNC(=O)c2cccs2)cc1 | ? | 14% | nt | 15
CCCCn1c(SCC(=O)Nc2cccc(C)n2)nnc1-c1ccco1 | -18% | -18% | -25% | -8
CCOC(=O)NC(Nc1sc2c(c1C(=O)OC)CCN(C)C2)(C(F)(F)F)C(F)(F)F | -4% | -14% | -10% | 44
C[C@@H]1CN([C@H](C)CO)C(=O)CCCn2nncc2CO[C@H]1CN(C)C(=O)Nc1ccc(N2CCCCC2)cc1 | nt | -5% | nt | -3
CC(C)(C)C1CCc2nc(NC(=O)COc3ccccc3[N+](=O)[O-])sc2C1 (configuration not stated) | 28%[46.1 µM] | -27% | -22%[46.1 µM] | -91*
CN(C)CCCN1c2ccccc2Sc2ccc(C(F)(F)F)cc21 | 6.3µM* | -14% | 21µM* | ?
O=C(O)c1ccc(N2CCc3ccccc32)c([N+](=O)[O-])c1 | nt | -15% | nt | -6
O=C(Nc1nc2ccccc2[nH]1)c1ccccc1F | 0.32µM* | 3.2µM* | 0.28µM* | -79*
CC(=O)Cc1nsc(NC(=O)c2ccc(F)cc2)n1 | 5%[46.1 µM] | 1% | ? | -30
Cc1cccc(C2c3[nH]c4ccccc4c3CCN2Cc2cccn2-c2ncccn2)c1 (configuration not stated) | ? | -6% | 11µM* | -32
COc1ccccc1NS(=O)(=O)c1ccc(O)cc1 | -3% | 0% | 10% | -33
Cc1ccsc1CN(C(=O)c1oc2ccc(F)cc2c1C)C1CCS(=O)(=O)C1 (configuration not stated) | -12%[46.1 µM] | -20% | ? | 33
Cc1cc(C)c2nc(N(CCCN(C)C)C(=O)c3ccc4c(c3)CCCC4)sc2c1 | ? | ? | 11µM* | ?
Cc1nn(Cc2ccccc2)c2sc(C(=O)N3CCN(Cc4ccc5c(c4)OCO5)CC3)cc12 | ? | 32µM* | ? | -12
O=C(Nc1ccc2c(c1)OCO2)c1cccc(S(=O)(=O)N2CCCC2)c1 | ? | -17% | 9% | 18
C=C1C(=O)O[C@H]2C[C@H]1[C@@H](OC(C)=O)C/C(C)=C/CC/C(C)=C\CC[C@]2(C)O | nt | 7.1µM* | nt | -103*
CCCNC(=O)c1c(O)c2cccc3c2n(c1=O)CCC3 | -6%[46.1 µM] | -14% | 6%[46.1 µM] | -17
CC1(C)CC(=O)c2c(Cc3ccccc3)n[nH]c2C1 | -22% | -18% | 1% | -29
CCOC(=O)c1sc(=S)n(-c2cc(F)ccc2F)c1N | 13% | ? | -8% | -40
CCCOc1cccc(-c2cc(C(=O)N/N=C/c3ccccn3)c3ccccc3n2)c1 | ? | -25% | ? | -113*
COc1ccc(/C=C2\Sc3ccc(C(=O)N4CCN(Cc5ccccc5)CC4)cc3N(C)C2=O)cc1OC | nt | 13µM* | nt | -83*
O=C(Nc1cccc2ccccc12)OC[C@@H]1CSCCS(=O)(=O)N1 | nt | nt | ? | 2
Cc1ccc2ncnc(Nc3ccccc3)c2c1 | -5%[46.1 µM] | 13% | -1% | -18
CC1CC(C)CN(c2ccc(C(=O)NCc3ccc4c(c3)OCO4)cc2[N+](=O)[O-])C1 (configuration not stated) | ? | 30% | 9% | -62*
SMILES | MARV entry inh | FMDV antiviral | Lassa entry inh | HCMV antiviral
CCOCCCNC(=O)c1cc(Sc2ccc(C)cc2)nc2ccccc12 | ? | ? | ? | -60*
Cc1ccc(S(=O)(=O)N2CCOCC2)cc1NC(=O)c1cc(-c2ccccn2)nc2ccccc12 | nt | -18% | nt | -70*
Cn1cccc1/C=N/NC(=O)c1sc2ccccc2c1Cl | 16% | 37% | -21% | -102*
CN(C)S(=O)(=O)c1ccc(C(=O)Nc2nnc(SCC(=O)N3CCOCC3)s2)cc1 | nt | 16% | nt | -27
O=C1CCCC(O)=C1Sc1ccccc1C(=O)O | nt | 1% | nt | -20
CC1=C(C(=O)N(C)C)CC(CC(=O)NCC2CCCCC2)C(=O)N1CCC1=CCCCC1 (configuration not stated) | nt | -3% | nt | -3
CCC(=O)N=c1sc2cc(F)cc(F)c2n1C | nt | 31% | nt | -62*
COc1ccc(CCN2C(=O)/C(=C\c3ccco3)SC2=S)cc1OC | -3% | ? | 2% | -96*
COc1ccccc1N(CC(=O)N/N=C(\C)c1ccc(F)cc1)S(=O)(=O)c1ccccc1 | 0% | -9% | 11% | -101*
Cc1cc(C(=O)OCC(=O)N(C)c2ccccc2)ccc1[N+](=O)[O-] | 7%[46.1 µM] | -12% | -4%[46.1 µM] | -63*
CCOc1ccccc1CN(CCc1ccc2c(c1)OCO2)Cc1ccccn1 | -29% | ? | -19% | 17
CCOC(=O)c1c(CSc2ccccc2)n(C)c2cc(Br)c(OC)c(O)c12 | nt | ? | nt | -12
CSc1ncc(C(=O)NCc2cccc(Br)c2)c(-c2ccccc2)n1 | nt | 7% | 3%[46.1 µM] | -3
CC(C)CCNC(=O)c1ccc2c(c1)nc1n2CCCCC1 | nt | -25% | ? | -7
O=C(C1CCN(S(=O)(=O)c2cnc[nH]2)CC1)N1CCc2ccccc2C1 | 7%[46.1 µM] | -21% | 7% | -7
CCN(CCN(C)C)C(=O)C1CCN(S(=O)(=O)c2c(C)noc2/C=C/c2ccccc2F)CC1 | nt | -4% | ? | -99*!
CCOc1ccc(C(=O)NC(Cc2ccccc2)C(=O)OC)cc1 (configuration not stated) | -7%[46.1 µM] | 49% | 4% | 12
CC1CCCCN1C(=O)c1ccc2c(c1)N(Cc1cccc(Cl)c1)C(=O)c1ccccc1S2=O (configuration not stated) | nt | 6% | -11%[46.1 µM] | -68*
CCOc1ccc(/C=N/NC(=O)c2[nH]ncc2Br)c(O)c1 | 6.5µM* | -39% | 1.8µM* | -101*
Cc1ccc(Cl)c(NC(=O)COC(=O)c2ccccc2C(=O)c2ccc(Cl)c([N+](=O)[O-])c2)c1Cl | 4.6µM* | ? | 13µM* | -102*
O=C(O)C1(C(=O)O)CCCC1 | 4%[46.1 µM] | -8% | -5%[46.1 µM] | -21
CC[C@]12c3[nH]c4ccc(OC)cc4c3CCN1C(=O)C(CC(=O)NCC13CC4CC(CC(C4)C1)C3)C[C@@H]2C(=O)N1CCN(C(=O)c2ccco2)CC1 (some centres not stated) | -1% | ? | nt | nt
CCN(CC)CCn1c(-c2ccc(C)cc2)nc(=S)c2c1CC(C)(C)OC2 | -5% | -5% | 6% | -25
COc1ccccc1CCNC(=O)c1ccc(OC)c(OC2CCN(C(C)C)CC2)c1 | 29% | -2% | 17% | -62*
COc1ccc(-c2nnc(SCc3cc(=O)c4cc(C)cc(C)c4[nH]3)n2C)cc1 | nt | 16µM* | -23%[46.1 µM] | -66*
SMILES | MARV entry inh | FMDV antiviral | Lassa entry inh | HCMV antiviral
CC(C)=CCC/C(C)=C/CO/N=C1\C[C@@H](O)[C@@H](O)[C@@H]2[C@@H]3C(=O)N(Cc4ccc5c(c4)OCO5)C(=O)[C@@H]3CC[C@@H]12 | -17%[14.2 µM] | nt | nt | nt
Oc1ccc(C(=S)N2CCCCC2)cc1Cl | -16% | -23% | -10% | -75*
CC(=O)N1CCSc2ccc(S(=O)(=O)NCCc3cccc(C)c3)cc21 | ? | 12% | -29%[46.1 µM] | ?
CN1CCN(C2Cc3ccc(F)cc3Sc3cc(F)c(Cl)cc32)CC1 (configuration not stated) | ? | 2% | ? | -95*
CC(C)(C)c1nn2cnnc2n(/N=C/c2cccc3ccccc23)c1=O | 15% | 28µM* | 0% | -25
COc1cccc(-c2cnc(NCc3cc(Cl)ccc3O)n2C)c1 | ? | ? | -4% | nt
